According to PubChem BioAssay (EPA / NIEHS):
“And” between values parts separate entries of the source, which are not always exact repeats. Equal values may be shown once. The source holds several records for some structures; these can differ, active in one and inactive in another. The source made the active and inactive calls. Rule for the calls: active = hit-call score of the fitted dose curve at least 0.9, where 1 is the maximum; inactive = score below 0.9.

What was measured:
[1] = APR_HepG2_P-H2AX_72hr: Apredica 72-hour HepG2 Assay for H2AX Phosphorylation (AID 2282916); conditions: imaging, actives raise or lower the signal;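 note: phospho-histone H2A.x immunostain intensity per cell marking DNA damage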
How it was run: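 HepG2 human liver cells were exposed for 72 hr to compounds at 0.39–200 uM (10 concentrations, duplicate per plate) in 0.5% v/v DMSO. Fixed, permeabilized cells were immunolabeled for phospho-histone H2A.x with Hoechst 33342 and imaged by HCS fluorescence; bidirectional fit versus DMSO.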

[2] = APR_HepG2_MitoMembPot_72hr: Apredica 72-hour HepG2 Assay for Mitochondrial Membrane Potential (AID 2282917); conditions: imaging, actives raise or lower the signal
How it was run: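 Membrane potential read by MitoTracker Red CMXRos (250 nM, 30 min, pre-fixation) fluorescence imaging of HepG2 after 72 hr exposure. Ten concentrations, 0.39–200 uM, duplicate wells, 0.5% DMSO; fitted in both directions against DMSO baseline.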

[3] = APR_HepG2_MitoticArrest_72hr: Apredica 72-hour HepG2 Assay for Mitotic Arrest (AID 2282918); conditions: high-content imaging, actives raise or lower the signal
How it was run: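 HepG2 cells treated 72 h at 0.39–200 uM, 0.5% DMSO final; formaldehyde-fixed, stained with Hoechst 33342 and phospho-histone H3 antibody, imaged by high-content fluorescence; bidirectional fit versus DMSO.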

[4] = APR_HepG2_MicrotubuleCSK_72hr: Apredica 72-hour HepG2 Assay for Microtubule CSK Stabilty (AID 2282919); conditions: HepG2 microtubule cytoskeleton, high-content imaging, actives raise or lower the signal
How it was run: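 Read-out is tubulin fluorescence intensity from high-content imaging of HepG2 cells, with nuclei identified by Hoechst 33342. Treatment lasts 72 h at 0.39–200 uM, and curves are fitted bidirectionally against the DMSO negative control.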

[5] = APR_HepG2_P-H2AX_24hr: Apredica 24-hour HepG2 Assay for H2AX Phosphorylation (AID 2282920); conditions: high-content imaging, actives raise or lower the signal
How it was run: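 HepG2 cells dosed 24 h at 0.39–200 uM (10 points, duplicate, 0.5% DMSO final). Formaldehyde-fixed and permeabilized, then immunostained for phospho-H2A.x with Hoechst. Fluorescence quantified by high-content imaging, fitted bidirectionally versus DMSO.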

[6] = APR_HepG2_StressKinase_72hr: Apredica 72-hour HepG2 Assay for Stress Kinase (AID 2282921); conditions: HepG2 stress kinase (phospho-c-Jun) imaging, actives raise or lower the signal
How it was run: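 Cells were exposed for 72 h to ten concentrations (0.39–200 uM, duplicate) at 0.5% v/v DMSO final, then fixed with 3.7% formaldehyde, permeabilized and immunostained for phospho-c-Jun (Cy3 secondary) with Hoechst nuclear counterstain.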

[7] = APR_HepG2_StressKinase_24hr: Apredica 24-hour HepG2 Assay for Stress Kinase (AID 2282922); conditions: HepG2 stress kinase (phospho-c-Jun) imaging, actives raise or lower the signal
How it was run: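 HepG2, 24 hr dosing, 0.39–200 uM in duplicate, 0.5% DMSO; formaldehyde fix (3.7%), 0.5% Triton X-100; anti-phospho-c-Jun + Cy3 secondary, Hoechst counterstain; ArrayScan imaging; bidirectional curve fit vs DMSO baseline.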

[8] = APR_HepG2_p53Act_72hr: Apredica 72-hour HepG2 Assay for p53 Activation (AID 2282923); conditions: high-content imaging, actives raise or lower the signal;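 note: average cellular p53 protein immunofluorescence intensity in HepG2 cells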
How it was run: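 Cells were dosed for 72 hr with compounds at 0.39–200 uM in duplicate (final DMSO 0.5% v/v), then fixed in 3.7% formaldehyde, permeabilized with Triton X-100 and immunostained for p53 (Cy5) with Hoechst 33342 nuclear counterstain.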

[9] = APR_HepG2_MitoMass_72hr: Apredica 72-hour HepG2 Assay for Mitochondrial Mass (AID 2282924); conditions: high-content imaging, actives raise or lower the signal;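 note: MitoTracker Red CMXRos stain intensity per cell imaged as mitochondrial mass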
How it was run: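 HepG2, 72 hr cmpd, 10 conc 0.39–200 uM in dup, DMSO 0.5% v/v. MitoTracker Red CMXRos 250 nM 30 min pre-fix; formaldehyde 3.7% fix 30 min RT. HCS imaging, gain/loss fit vs DMSO.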

[10] = APR_HepG2_NuclearSize_72hr: Apredica 72-hour HepG2 Assay for Nuclear Size (AID 2282925); conditions: high-content imaging, actives raise or lower the signal
How it was run: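 HepG2; cpd 0.39–200 uM, 10 conc, duplicate; 72 h; DMSO 0.5% v/v; fix 3.7% formaldehyde 30 min RT; Triton permeabilization; Hoechst 2 ug/mL; HCS imaging 20x; nuclear diameter; gain/loss fit vs DMSO.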

[11] = biological target: CCAAT/enhancer-binding protein beta (Homo sapiens) (UniProt P17676); test: ATG_C_EBP_CIS: Attagene CIS-FACTORIAL HepG2 Assay for human CCAAT/Enhancer Binding Protein (C/EBP) beta (AID 2282927); conditions: HepG2 Attagene cis-factorial transcription factor reporter; actives raise or lower the signal
Chain of CCAAT/enhancer-binding protein beta (Homo sapiens) (P17676 whole entry, looked up, the tested form may be a part): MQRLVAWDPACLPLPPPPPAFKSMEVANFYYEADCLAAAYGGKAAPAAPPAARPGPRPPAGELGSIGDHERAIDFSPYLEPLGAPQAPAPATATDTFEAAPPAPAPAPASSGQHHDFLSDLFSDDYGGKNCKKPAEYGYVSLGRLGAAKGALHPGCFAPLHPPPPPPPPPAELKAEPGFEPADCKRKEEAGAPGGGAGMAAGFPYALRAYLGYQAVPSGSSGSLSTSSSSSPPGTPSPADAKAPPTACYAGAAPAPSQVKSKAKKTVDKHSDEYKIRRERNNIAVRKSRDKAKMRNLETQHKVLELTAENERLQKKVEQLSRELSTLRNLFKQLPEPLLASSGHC
How it was run: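 Endogenous C/EBPb-driven reporter transcripts measured in transfected human HepG2 cells at 24 h via RT-PCR and capillary electrophoresis of labelled fragments. Activity fitted in both directions relative to DMSO baseline.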

[12] = ATG_CMV_CIS: Attagene CIS-FACTORIAL HepG2 Assay for human CMV (Internal Marker) (AID 2282928); conditions: HepG2 CMV promoter reporter, transcription factor profiling; actives raise or lower the signal;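 note: endpoint acts as a background internal control marker rather than a target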
How it was run: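 HepG2 cells transiently transfected with multiple cis-regulated reporter units; 24 h compound exposure. Reporter mRNA quantified by RT-PCR, 6-FAM primer-extension labeling, HpaI digestion and capillary electrophoresis; bidirectional fitting against DMSO baseline.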

[13] = biological target: Aryl hydrocarbon receptor (Homo sapiens) (UniProt P35869); test: ATG_Ahr_CIS: Attagene CIS-FACTORIAL HepG2 Assay for human Aryl Hydrocarbon Receptor (Ahr) (AID 2282930); conditions: HepG2 AhR cis-factorial reporter transcription; actives raise or lower the signal
Chain of Aryl hydrocarbon receptor (Homo sapiens) (P35869 whole entry, looked up): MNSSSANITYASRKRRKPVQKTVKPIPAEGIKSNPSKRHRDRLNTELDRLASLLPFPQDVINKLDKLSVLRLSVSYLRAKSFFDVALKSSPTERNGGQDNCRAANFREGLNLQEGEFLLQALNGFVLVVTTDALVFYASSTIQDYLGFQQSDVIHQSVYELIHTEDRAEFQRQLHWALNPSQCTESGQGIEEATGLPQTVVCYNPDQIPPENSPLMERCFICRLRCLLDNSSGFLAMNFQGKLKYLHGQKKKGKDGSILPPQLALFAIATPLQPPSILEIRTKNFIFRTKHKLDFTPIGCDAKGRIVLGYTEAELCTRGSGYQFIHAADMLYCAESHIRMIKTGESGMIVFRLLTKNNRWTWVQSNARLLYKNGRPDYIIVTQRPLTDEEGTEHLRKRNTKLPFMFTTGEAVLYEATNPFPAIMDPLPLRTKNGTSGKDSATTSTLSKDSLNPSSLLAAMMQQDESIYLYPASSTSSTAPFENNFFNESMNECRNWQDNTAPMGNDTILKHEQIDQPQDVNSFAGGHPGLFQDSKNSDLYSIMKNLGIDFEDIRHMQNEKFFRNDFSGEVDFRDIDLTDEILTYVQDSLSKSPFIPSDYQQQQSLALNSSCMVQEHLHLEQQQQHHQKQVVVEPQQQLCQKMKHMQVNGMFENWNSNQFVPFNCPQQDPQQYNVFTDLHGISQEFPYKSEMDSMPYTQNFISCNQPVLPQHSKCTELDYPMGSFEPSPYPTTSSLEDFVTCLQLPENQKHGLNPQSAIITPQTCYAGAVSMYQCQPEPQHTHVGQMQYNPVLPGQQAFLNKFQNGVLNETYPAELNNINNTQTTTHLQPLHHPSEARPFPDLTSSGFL
How it was run: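 Reporter mRNA levels, quantified by RT-PCR and fluorescent capillary electrophoresis, reflect endogenous AhR transcriptional activity in HepG2 cells carrying transfected cis-promoter reporter constructs. Readout at 24 h post-dose; gain or loss fitted against DMSO baseline.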

[14] = ATG_AP_1_CIS: Attagene CIS-FACTORIAL HepG2 Assay for human Activator Protein 1 (AP-1) (AID 2282931); conditions: HepG2 Attagene cis-factorial AP-1 reporter mRNA; actives raise or lower the signal
How it was run: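 HepG2 cells transiently transfected with cis-element-driven multiplex reporter units; 24 h compound exposure. Reporter mRNA quantified by RT-PCR, FAM-labelled fragments resolved by capillary electrophoresis; bidirectional fit versus DMSO baseline.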

[15] = ATG_AP_2_CIS: Attagene CIS-FACTORIAL HepG2 Assay for human Activator Protein 2 (AP-2) (AID 2282932); conditions: HepG2 AP-2 cis-reporter, Attagene transcription factor profiling; actives raise or lower the signal
How it was run: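 Step one: transient transfection of HepG2 with reporter transcription units. Step two: 24 h chemical exposure. Step three: RNA extraction, RT-PCR, labelled fragment analysis by capillary electrophoresis; DMSO serves as baseline.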

[16] = ATG_BRE_CIS: Attagene CIS-FACTORIAL HepG2 Assay for human Bone Morphogenetic Protein (BMP) Response Element (BRE) (AID 2282933); conditions: HepG2 BMP response element reporter, Attagene transcription factor profiling; actives raise or lower the signal
How it was run: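 Read-out: reporter mRNA induction quantified by RT-PCR and capillary electrophoresis after 24 h chemical exposure of transfected HepG2 cells. Endogenous factor activity on the BMP response element; gain or loss fitted against DMSO baseline.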

[17] = biological target: Transcription factor E2F1 (Homo sapiens) (UniProt Q01094); test: ATG_E2F_CIS: Attagene CIS-FACTORIAL HepG2 Assay for human E2F Transcription Factor 1 (AID 2282935); conditions: HepG2 Attagene cis-reporter, E2F reporter RNA transcripts; actives raise or lower the signal
Chain of Transcription factor E2F1 (Homo sapiens) (Q01094 whole entry, looked up): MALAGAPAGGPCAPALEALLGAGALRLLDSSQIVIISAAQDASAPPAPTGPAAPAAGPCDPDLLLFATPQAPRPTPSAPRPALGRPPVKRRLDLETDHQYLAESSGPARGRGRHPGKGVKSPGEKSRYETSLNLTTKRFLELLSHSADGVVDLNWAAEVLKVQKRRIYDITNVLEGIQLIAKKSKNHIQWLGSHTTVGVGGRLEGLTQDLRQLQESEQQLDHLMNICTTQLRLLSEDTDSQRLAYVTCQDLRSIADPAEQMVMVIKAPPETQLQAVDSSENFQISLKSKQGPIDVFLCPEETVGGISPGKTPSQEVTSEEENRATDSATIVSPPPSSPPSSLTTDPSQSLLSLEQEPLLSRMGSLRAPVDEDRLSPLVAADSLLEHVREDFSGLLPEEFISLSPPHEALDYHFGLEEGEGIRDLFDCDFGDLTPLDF
How it was run: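 Total RNA from 24 h-treated, reporter-transfected HepG2 cells undergoes DNase I treatment, oligo(dT) reverse transcription, PCR and 6-FAM primer extension before capillary electrophoresis.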

[18] = ATG_DR4_LXR_CIS: Attagene CIS-FACTORIAL HepG2 Assay for human Liver X Receptor (LXR), DR4 submotif (AID 2282929); conditions: HepG2 Attagene DR4 cis-reporter, mRNA transcription; actives raise or lower the signal
How it was run: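 HepG2 cells transiently transfected with cis-promoter-driven multiplexed reporter units (DR4 element) were dosed for 24 h. Reporter mRNA was quantified by RT-PCR, fluorescent primer extension, HpaI digestion and capillary electrophoresis; bidirectional fitting versus DMSO baseline.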

[19] = ATG_CRE_CIS: Attagene CIS-FACTORIAL HepG2 Assay for human cAMP Responsive Element (CRE) binding protein 3 (AID 2282926); conditions: HepG2 CRE cis-reporter, Attagene multiplexed mRNA; actives raise or lower the signal
How it was run: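 HepG2 cells transiently transfected with cis-element-driven multiple reporter transcription units; CRE reporter mRNA measured 24 h after dosing by RT-PCR, 6-FAM labelling, HpaI digestion and capillary electrophoresis. Bidirectional fit versus DMSO baseline.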

[20] = biological target: Retinoic acid receptor alpha (Homo sapiens) (UniProt P10276); test: ATG_DR5_RAR_CIS: Attagene CIS-FACTORIAL HepG2 Assay for human Retinoic Acid Receptor Alpha (RARE), DR5 submotif (AID 2282934); conditions: HepG2 Attagene cis-factorial RARE DR5 reporter, mRNA; actives raise or lower the signal
Chain of Retinoic acid receptor alpha (Homo sapiens) (P10276 whole entry, looked up): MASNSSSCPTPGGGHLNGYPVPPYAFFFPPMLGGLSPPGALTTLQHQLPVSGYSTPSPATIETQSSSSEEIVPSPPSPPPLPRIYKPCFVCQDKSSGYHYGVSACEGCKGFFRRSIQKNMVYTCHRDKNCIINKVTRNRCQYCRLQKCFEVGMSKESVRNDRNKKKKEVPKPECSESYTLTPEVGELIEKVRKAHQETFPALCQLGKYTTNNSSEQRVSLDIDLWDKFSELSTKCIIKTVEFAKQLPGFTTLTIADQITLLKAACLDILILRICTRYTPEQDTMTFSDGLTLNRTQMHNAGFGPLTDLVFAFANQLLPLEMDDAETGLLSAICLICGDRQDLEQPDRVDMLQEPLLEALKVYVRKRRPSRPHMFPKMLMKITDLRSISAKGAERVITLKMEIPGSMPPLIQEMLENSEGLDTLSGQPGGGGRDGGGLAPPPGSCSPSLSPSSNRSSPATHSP
How it was run: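 Reporter transcripts from a DR5-regulated unit, measured via RT-PCR plus capillary electrophoresis, reflect endogenous RAR activity in transiently transfected human HepG2 liver cells. Exposure lasted 24 h; gain or loss of signal scored against DMSO.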

Measured: AC50

Clc1ccc(C(c2ccccc2Cl)C(Cl)(Cl)Cl)cc1 (stereo not drawn)
active: [2] 56.3 µM | [3] 50.9 µM | [5] 82.8 µM | [7] 114 µM | [11] 131 µM | [12] 37.5 µM [middle of 4 runs] | [14] 40.4 µM [middle of 4 runs]
inactive: [1] | [4] | [6] | [8] | [9] | [10] | [11] | [13] | [15] | [16] | [17]

Clc1ccc(C(Cl)(Cl)Cl)cc1
not listed: [8] | [19] | [20]
inactive: all other assays above

Nn1cnnc1
not listed: [8]
inactive: all other assays above

CC(C)(c1ccccc1)c1ccc(O)cc1
inactive: [2] | [3] | [4] | [5] | [6] | [7] | [8] | [9] | [10] | [19] | [11] | [12] | [13] | [15] | [16] | [17]
active: [1] 97 µM | [19] 33.4 µM and 38.9 µM | [11] 46.6 µM | [12] 23.8 µM and 38.4 µM and 43 µM | [18] 40.4 µM [middle of 4 runs] | [14] 45.8 µM [middle of 4 runs] | [15] 33.4 µM | [16] 33.4 µM | [17] 56.3 µM

CCOP(=S)(OCC)SCSC(C)(C)C
inactive: [1] | [2] | [3] | [4] | [5] | [6] | [7] | [9] | [10] | [19] | [11] | [12] | [18] | [13] | [14] | [15] | [16] | [17]
active: [18] 10.6 µM | [13] 78.2 µM

O=C(NC(=O)c1c(F)cccc1F)Nc1cc(Cl)c(OC(F)(F)C(F)F)c(Cl)c1
active: [3] 16.9 µM | [8] 6.27 µM
not listed: [20]
inactive: all other assays above

CC(C)(O)C(=O)Nc1ccc([N+](=O)[O-])c(C(F)(F)F)c1
inactive: [1] | [3] | [4] | [6] | [7] | [8] | [19] | [11] | [12] | [18] | [13] | [14] | [15] | [16] | [17]
active: [2] 0.889 µM | [9] 0.652 µM | [10] 0.522 µM | [19] 51 µM | [11] 57.1 µM | [16] 77 µM and 121 µM

CCC(=O)O[C@H]1CC[C@H]2[C@@H]3CCC4=CC(=O)CC[C@]4(C)[C@H]3CC[C@]12C
active: [1] 86.5 µM | [2] 114 µM | [3] 65 µM | [4] 158 µM | [5] 108 µM | [9] 92.1 µM | [10] 50.8 µM | [19] 144 µM [middle of 4 runs] | [12] 72.9 µM and 100 µM | [18] 170 µM and 169 µM and 162 µM | [13] 38.6 µM | [16] 149 µM and 100 µM and 160 µM
inactive: [6] | [7] | [11] | [12] | [18] | [13] | [14] | [15] | [16] | [20] | [17]

CCC(C)(CC)c1cc(NC(=O)c2c(OC)cccc2OC)on1
active: [19] 1.16 µM | [11] 1.48 µM | [18] 32 µM | [13] 20.5 µM | [16] 9.92 µM
not listed: [8] | [20]
inactive: all other assays above

CCCCCCOC(=O)c1ccccc1C(=O)OCCCCCC
active: [4] 102 µM | [14] 45.3 µM
not listed: [5] | [19]
inactive: all other assays above
